These results are taken from PubChem BioAssay (Tox21).

A number with no mark means an inactive call. Results filed as inconclusive are left out. The source made the active and inactive calls. Unless noted, calls come from the whole dose curve; as a rule, active = well fitted curve in the direction sought with a large enough effect in the repeat runs; inconclusive = weak or mixed curves; inactive = flat fitted curve, though single readings scatter.

Assay [1] is described as follows: qHTS assay to test for compound auto fluorescence at 460 nm (blue) in HEK293 cell free culture (AID 720681). Note: potency is the fitted concentration of half-maximal effect. The essentials: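 Test compounds were pinned into cell-free culture medium (DMEM with 10% FBS) and fluorescence was read directly at Ex/Em 405/460 nm. Signals were expressed as fluorescence equivalents of triamterene, with DMSO vehicle as control.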
The nature of assay [2]: qHTS assay to test for compound auto fluorescence at 590 nm (red) in HEK293 cell free culture (AID 720683). An outline of the steps: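 Tox21 10K library compounds were pinned into cell-free DMEM with 10% FBS and fluorescence was read at excitation 540 nm. Activity is expressed as Rose Bengal sodium equivalency.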
A short description of assay [3]: qHTS assay to test for compound auto fluorescence at 590 nm (red) in HepG2 cell free culture (AID 720684). The essentials:
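Red fluorescence (540 nm excitation, 590 nm emission) was measured after compound transfer into cell-free MEM supplemented with 10% FBS. Values are equivalencies against Rose Bengal sodium.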

Assay [4] is described as follows: qHTS assay to test for compound auto fluorescence at 460 nm (blue) in HepG2 cell free culture (AID 720685). Note: potency is the fitted concentration of half-maximal effect. An outline of the steps: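 Compound (23 nL) or DMSO pinned into cell-free MEM with 10% FBS; blue fluorescence read at 405/460 nm excitation/emission, expressed as auto-fluorescence equivalency to triamterene.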
Assay [5] in a line: qHTS assay to test for compound auto fluorescence at 535 nm (green) in HepG2 cell free culture (AID 720686). Note: potency is the fitted concentration of half-maximal effect.
Assay [6] can be described thus: qHTS assay to test for compound auto fluorescence at 460 nm (blue) in HepG2 cells (AID 720687). Note: potency is the fitted concentration of half-maximal effect. The essentials: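 Cells (2,000/well in MEM with 10% FBS) attached overnight at 37 C, then were exposed to compound or DMSO for 1 hr at 37 C, 5% CO2. Fluorescence read at Ex/Em 405/460 nm, expressed as triamterene-equivalent signal.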
Assay [7] is described as follows: qHTS assay to test for compound auto fluorescence at 535 nm (green) in HEK293 cell free culture (AID 720682). The essentials:
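Measurement is a direct plate read of green fluorescence (485 nm in, 535 nm out) after compound addition to serum-supplemented DMEM lacking cells, with fluorescein used to express intensities.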

Assay [8] addresses Glucocorticoid receptor (Homo sapiens) (UniProt P04150). The assay is described as follows: qHTS assay to identify small molecule antagonists of the glucocorticoid receptor (GR) signaling pathway (AID 720692; active = well fitted inhibition curve with a large enough effect in the signal ratio in the repeat runs, not every such curve was filed as active; the % refers to the signal ratio; note: potency is the fitted concentration of half-maximal effect). An outline of the steps:
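Fluorescence from cleaved LiveBLAzer B/G FRET substrate reports GRE-driven beta-lactamase in HeLa cells; compounds are tested against 5 nM dexamethasone (final) over 18 h at 37 C, substrate incubation 2 h at room temperature.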

Assay [9] shares this target. In words: qHTS assay to identify small molecule agonists of the glucocorticoid receptor (GR) signaling pathway (AID 720691; active = well fitted activation curve with a large enough effect in the signal ratio in the repeat runs, not every such curve was filed as active; the % refers to the signal ratio; note: potency is the fitted concentration of half-maximal effect). The settings on record: GR-bla HeLa, beta-lactamase reporter ratio, 18 h; activation: at 62.4 µM (top of the series). An outline of the steps: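 Beta-lactamase reporter activity, read as fluorescence intensity, was measured in GR-bla HeLa cells exposed to compounds for 18 h at 37 C and then loaded with LiveBLAzer B/G FRET substrate for 2 h at room temperature.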
% is set by controls: 0 for no effect and ±100 for the full control effect; tags give direction and shape of the fitted curve or compound fluorescence and quenching.

Sequence of Glucocorticoid receptor (Homo sapiens) (P04150 whole entry, looked up): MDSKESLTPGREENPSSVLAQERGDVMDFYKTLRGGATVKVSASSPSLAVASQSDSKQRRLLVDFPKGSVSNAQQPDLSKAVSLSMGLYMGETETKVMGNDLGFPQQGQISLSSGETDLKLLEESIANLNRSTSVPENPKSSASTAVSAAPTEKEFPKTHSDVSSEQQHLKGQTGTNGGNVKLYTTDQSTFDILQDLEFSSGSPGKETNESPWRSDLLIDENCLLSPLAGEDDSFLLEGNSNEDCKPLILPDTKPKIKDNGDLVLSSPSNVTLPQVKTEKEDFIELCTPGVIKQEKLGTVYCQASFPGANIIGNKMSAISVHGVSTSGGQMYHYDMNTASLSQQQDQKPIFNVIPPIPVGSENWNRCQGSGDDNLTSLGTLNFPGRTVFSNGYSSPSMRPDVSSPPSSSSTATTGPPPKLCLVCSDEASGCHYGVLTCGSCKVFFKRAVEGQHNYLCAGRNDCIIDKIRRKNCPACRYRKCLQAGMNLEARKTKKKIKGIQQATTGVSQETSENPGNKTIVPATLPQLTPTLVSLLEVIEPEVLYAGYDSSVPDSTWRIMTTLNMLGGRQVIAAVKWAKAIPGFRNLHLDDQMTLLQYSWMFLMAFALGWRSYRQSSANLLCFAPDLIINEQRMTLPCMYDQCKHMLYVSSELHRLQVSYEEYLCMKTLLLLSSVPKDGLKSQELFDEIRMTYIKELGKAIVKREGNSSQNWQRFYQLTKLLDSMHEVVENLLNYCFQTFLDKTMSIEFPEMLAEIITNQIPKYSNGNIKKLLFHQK

For the compound `CCCC(=O)OC[C@@H](OC(=O)CCC)[C@@H](OC(=O)CCC)[C@H](Cn1c2nc(=O)[nH]c(=O)c-2nc2cc(C)c(C)cc21)OC(=O)CCC`, the Potency result in assay [1], in assay [2], in assay [3], in assay [4] and in assay [6] was “inactive” throughout. In assay [5], the Potency is 8.91 µM [fluorescent] (active).

As to `OCCN(CCO)c1nc(N2CCCCC2)c2nc(N(CCO)CCO)nc(N3CCCCC3)c2n1`, the Potency was 12.6 µM (active) in assay [1], 12.6 µM [fluorescent] (active) in [4] and 12.6 µM [fluorescent] (active) in [6]. Moreover, the outcome in assay [7] was inactive. For the same compound, the Potency result in [2] and in assay [3] was “inactive” throughout.

Regarding `O=C(NOCC1CC1)c1ccc(F)c(F)c1Nc1ccc(I)cc1Cl`, the Potency result in assay [1], in assay [2], in assay [3], in assay [4], in assay [5] and in assay [6] was “inactive” in each case. Besides, the Potency in [8] was 10.7 µM (active).

As for `C[C@H]1[C@H]2CC[C@H]3[C@@H]4CC=C5C[C@@H](N(C)C)CC[C@]5(C)[C@H]4CC[C@]23CN1C`, the Potency result in [1], in [2], in assay [3], in [4], in assay [5] and in assay [9] was “inactive” each time. Further, in assay [8], the Potency result was “inactive”. In [7], the compound was called inactive.

As for `O=C(NO)C1(NS(=O)(=O)c2ccc(Oc3ccc(F)cc3)cc2)CCOCC1`, the Potency entry in assay [1], in assay [2], in assay [3], in [4], in assay [5] and in assay [6] was “inactive” throughout. Moreover, the Potency entry in assay [9] is “inactive”. For the same compound, in [7], the result was inactive.

`C=C(C)C(=O)OCC[N+](C)(C)C`: the Potency result in assay [1], in [2], in assay [3], in [4], in assay [6] and in [9] was “inactive” in each case. Also, the Potency result in [8] was “inactive”. Moreover, the call in assay [7] was inactive.

Take `C[n+]1cc2c3c(ccc2c2ccc4cc5c(cc4c21)OCO5)OCO3`: the Potency result in assay [1], in assay [2], in assay [3], in assay [5] and in assay [6] was “inactive” throughout. The outcome in assay [7] was inactive.

Take `CN(C)c1ccc(SC#N)cc1`: the Potency entry in assay [1], in [2], in assay [3], in assay [4], in [6] and in assay [9] was “inactive” throughout. For the same compound, in assay [7], the call was inactive.

Consider `Cc1c(C)c2c(c(C)c1O)CCC(C)(COc1ccc(CC3SC(=O)NC3=O)cc1)O2` (centres undefined), for which the Potency result in [1], in [2], in [3], in [4], in [5] and in assay [6] was “inactive” each time. Further, the outcome in assay [7] was inactive.

For the compound `O=C1CCCc2c1cc1ccc3cccc4ccc2c1c34`, the Potency result in [1], in assay [2], in [3], in [4], in assay [5] and in [6] was “inactive” throughout. Also, the result in assay [7] was inactive. For the same compound, the Potency in assay [9] is 22.2 µM (active).

Turning to `Cc1cc(O)c(Cl)c(C)c1Cl`, the Potency result in [1], in assay [2], in assay [3], in [4], in assay [5] and in assay [6] was “inactive” throughout. In addition, in assay [9], the Potency result was “inactive”.

On to `OCCN1CCN(CC/C=C2/c3ccccc3Sc3ccc(C(F)(F)F)cc32)CC1`, for which the Potency result in [1], in assay [2], in [3], in [4], in assay [5] and in [6] was “inactive” in each case. For the same compound, the outcome in [7] was inactive.

As to `COc1ccc(CN2CCN(C(c3ccc(F)cc3)c3ccc(F)cc3)CC2)c(OC)c1OC`, the Potency entry in assay [1], in assay [2], in assay [3], in [4], in assay [5] and in assay [6] was “inactive” in each case. In addition, the result in [7] was inactive. The Potency in [9] was 4.77 µM (active).

For `CCCCCCCCCCC=O`, the Potency entry in assay [1], in assay [2], in assay [3], in assay [4], in assay [5] and in assay [6] was “inactive” each time. For the same compound, the Potency result in assay [9] and in assay [8] was “inactive” throughout. Besides, the compound was called inactive in assay [7].

As to `COc1ccc(C(=O)/C(Br)=C\C(=O)O)cc1`, the Potency result in [1], in [2], in assay [3], in assay [6], in assay [9] and in [8] was “inactive” throughout. The call in assay [7] was inactive.

With `O=c1[nH]cnc2nc[nH]c12`, the Potency result in [1], in [2], in assay [3], in assay [4], in assay [5] and in assay [6] was “inactive” in each case. For the same compound, in [7], the compound was classed as inactive.

For the compound `CCC(N)(CO)CO`, the Potency result in assay [1], in assay [2], in assay [3], in assay [4], in assay [5] and in assay [6] was “inactive” each time. Further, the Potency result in assay [9] and in assay [8] was “inactive” throughout. The compound was called inactive in assay [7].

Consider `Fc1ccc([C@@H]2CCNC[C@H]2COc2ccc3c(c2)OCO3)cc1`, for which the Potency result in assay [1], in assay [2], in assay [3], in [4], in assay [6] and in assay [9] was “inactive” in each case. Also, the call in assay [7] was inactive.

Turning to `Oc1ccc2cc(SSc3ccc4cc(O)ccc4c3)ccc2c1`, the Potency entry in assay [1], in [2], in assay [3], in assay [4], in assay [5] and in [6] was “inactive” each time. For the same compound, the compound was called inactive in assay [7].

As for `C[C@@H](NCCCc1cccc(C(F)(F)F)c1)c1cccc2ccccc12`, the Potency entry in assay [1], in [2], in [3], in [4], in [5] and in assay [6] was “inactive” throughout. In addition, in assay [7], the compound was called inactive.

In the case of `CCOC(=O)O[C@H](C)OC(=O)c1ccc2c(c1)cc(C(=O)NC1CCN(C(C)C)CC1)n2Cc1cc(-c2ccc(Cl)s2)on1`, the Potency result in assay [1], in [2], in [3], in assay [4], in assay [5] and in assay [6] was “inactive” each time.

As for `Cc1cccc(S(=O)(=O)O)c1C`, the Potency entry in assay [1], in [2], in assay [3], in assay [4], in assay [9] and in assay [8] was “inactive” throughout.

As to `N=C1N=C(N)c2ccccc21`, the Potency entry in assay [1], in assay [2], in [3], in assay [4], in assay [5] and in [6] was “inactive” throughout. Moreover, the compound was classed as inactive in assay [7].

Regarding `CNCc1cc(F)ccc1Oc1ccc(Cl)c(Cl)c1`, the Potency result in assay [1], in assay [2], in [3], in assay [4], in assay [5] and in [9] was “inactive” throughout. Also, the compound was called inactive in assay [7].

On to `Cc1cccc2c1cc1ccc3cccc4ccc2c1c34`, for which the Potency result in assay [1], in [2], in [3], in assay [4], in assay [5] and in assay [6] was “inactive” each time. Also, the call in [7] was inactive. Moreover, in assay [9], the Potency is 5.01 µM [fluorescent] (active).

As for `Nc1ccc2c3c(cccc13)-c1ccccc1-2`, the Potency result in assay [2] and in [3] was “inactive” throughout. Further, the Potency in [5] is 39.8 µM [fluorescent] (active).

With `COc1ccc(-c2ccc3cc(C(=O)O)ccc3c2)cc1C12CC3CC(CC(C3)C1)C2`, the Potency entry in [1], in assay [2], in [3], in assay [4], in assay [5] and in [6] was “inactive” each time. Besides, in assay [7], the call was inactive.

Consider `N#CSc1ccc(N)c([N+](=O)[O-])c1`, for which the Potency entry in assay [1], in assay [2], in assay [3], in assay [4], in assay [5] and in assay [6] was “inactive” each time. Moreover, the Potency result in assay [9] was “inactive”.

As for `CCC(C)Nc1ccc(NC(C)CC)cc1` (centres undefined), the Potency entry in assay [1], in assay [2], in assay [3], in assay [4], in assay [5] and in [6] was “inactive” each time.

As for `Cc1cc(C2CCCCC2)n(O)c(=O)c1`, the fluorescence, % of fluorescent control is -0.0092% [at 18.6 µM] in assay [1], 0.0163% [at 18.6 µM] in assay [2], 0.0075% [at 18.6 µM] in [4] and 0.0031% [at 18.6 µM] in assay [6]. Besides, the activity change in assay [7] was 0.0414% [at 18.6 µM]. Also, the fluorescence, % of Rose Bengal in assay [3] was -0.0195% [at 18.6 µM]. Besides, the fluorescence, % of fluorescein control in [5] was 0.005% [at 18.6 µM].

Regarding `C1CCCC1`, the Potency result in [1], in [2], in [3], in assay [4], in assay [5] and in assay [6] was “inactive” throughout.

For `CC(C)(C)C(=O)OCOC(=O)C1N2C(=O)CC2S(=O)(=O)C1(C)C` (centres undefined), the Potency result in assay [1], in [2], in assay [3], in assay [4], in assay [5] and in assay [6] was “inactive” in each case. The compound was classed as inactive in assay [7].

In the case of `CCCCCCCCn1sc(Cl)c(Cl)c1=O`, the Potency entry in assay [1], in assay [2], in [3], in assay [4], in [5] and in assay [6] was “inactive” throughout. In [7], the call was inactive.

As for `COCCCC/C(=N\OCCN)c1ccc(C(F)(F)F)cc1`, the Potency entry in assay [1], in assay [2], in assay [3], in [4], in [5] and in assay [6] was “inactive” each time. The Potency entry in assay [9] and in assay [8] was “inactive” in each case. In [7], the call was inactive.
